# Compound activity: PubChem, several laboratories
# Rows were chosen to be rich in hits. Some 3.1% of all compounds tested hit in one or more screens of this group.
# FBA Mtb inh: Mtb fructose-bisphosphate aldolase inhibition | P9WQA3 | inhibition, % at 1 µM | AID 588726 | 360,000 compounds, 2.3% hits | purified M. tuberculosis FBA, fluorescence read-out; in the data active = inhibition above about 27%
# Target sequence (P9WQA3 whole entry, looked up): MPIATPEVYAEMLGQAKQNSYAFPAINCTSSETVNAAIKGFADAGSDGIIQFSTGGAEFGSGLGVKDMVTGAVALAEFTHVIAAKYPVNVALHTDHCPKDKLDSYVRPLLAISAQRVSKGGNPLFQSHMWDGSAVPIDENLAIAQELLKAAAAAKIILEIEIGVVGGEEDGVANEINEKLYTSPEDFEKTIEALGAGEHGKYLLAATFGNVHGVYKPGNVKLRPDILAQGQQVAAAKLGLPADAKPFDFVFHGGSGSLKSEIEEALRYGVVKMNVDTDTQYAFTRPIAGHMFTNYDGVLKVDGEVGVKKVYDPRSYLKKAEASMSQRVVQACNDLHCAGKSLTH
# GDH-TPI inh: GDH-TPI coupled enzyme inhibition counter-screen | 360,000 compounds, 1.2% hits | AID 588335 | inhibition, % at 4.8 µM | GDH-TPI coupled enzyme counterscreen, NADH absorbance; in the data active = inhibition above about 30%
# Mtb BioA inh: inhibitors of Mycobacterium tuberculosis BioA enzyme | purified M. tuberculosis BioA enzyme, plate reader | inhibition, % at 9.99 µM | 360,000 compounds, 0.096% hits | AID 602481; in the data active = inhibition above about 40%
# FadD28 FP inh: inhibitors of Mycobacterium tuberculosis FadD28 bisubstrate binding; FadD28 bisubstrate probe binding, fluorescence polarization; inhibition, % at 12.5 µM; 360,000 compounds, 0.22% hits; in the data active = inhibition above about 8.5%, passing the limit was not always enough
# 3CLpro inhibitor: SARS-CoV 3CLpro protease inhibition. P0C6X7. recombinant SARS-CoV 3CLpro, quenched FRET peptide cleavage. inhibition, % at 6 µM. 290,000 compounds, 0.14% hits; in the data active = inhibition above about 12%
# Numbers stand for hits; – = inactive; ? = inconclusive; · = no result shown; + = active, no number.
SMILES,FBA Mtb inh,GDH-TPI inh,Mtb BioA inh,FadD28 FP inh,3CLpro inhibitor
C[C@H](CO)N1C[C@H](C)[C@@H](CN(C)C(=O)CCCN(C)C)OCCCC[C@H](C)Oc2ccc(NC(=O)c3ccccc3)cc2C1=O,·,·,–,·,·
Cc1ccc(SCC(=O)Nc2ccc(-c3nnc(-c4ccco4)o3)cc2)cc1,–,31,–,–,–
c1ccc(C2=NN(c3ccccc3)C(c3ccco3)C2)cc1 (configuration not stated),126,–,–,–,–
COc1ccc2cc(S(=O)(=O)c3ccccc3)c(=O)oc2c1,+,36,–,–,–
C[C@H]1CCCCO[C@@H](CN(C)C(=O)Nc2ccc(C(F)(F)F)cc2)[C@@H](C)CN([C@@H](C)CO)C(=O)c2cc(NC(=O)c3ccncc3)ccc2O1,·,·,–,·,·
Cc1cc2c(C)cc(=O)oc2c2c1NCCC2,+,–,–,–,–
CCC1(C)Cc2ccccc2-c2nc3n(c(=O)c21)CCCCC3 (configuration not stated),–,–,–,–,–
CCCN1CCN(CCCNC(=O)c2cc3c(s2)-c2c(C)cccc2OC3)CC1,+,–,–,–,–
Cc1cccn2c(=O)c3cc(C#N)c(=N)n(CCN4CCOCC4)c3nc12,52.9,–,–,–,–
O=C(/C(=C\c1ccccc1)c1nc2ccccc2[nH]1)c1ccc(Cl)cc1,–,–,·,–,–
CC1(C)CCCN(C(=O)c2coc(=O)c(Br)c2)C1,51,–,–,–,–
CCOc1ccc2c(CC)cc(=O)oc2c1OCC,–,–,–,–,–
COc1cc(/C=N/NC(=O)c2ccc3c(c2)OCCO3)cc(Br)c1O,–,36,–,–,–
Brc1ccc(/C=N/Nc2nc3ccccc3o2)cc1,–,–,–,–,–
CC(C)C(=O)Nc1cc(-c2nc3ncccc3o2)ccc1Cl,–,–,–,–,–
COc1ccc(/C=C(\NC(=O)c2ccccc2)C(=O)N/N=C/c2sccc2C)cc1,–,40,–,–,–
COc1ccccc1-c1nnc2n1N=C(c1ccc(O)c(O)c1)CS2,–,36,–,–,–
S=c1[nH]nc(-c2ccccc2)n1/N=C/C=C/c1ccco1,–,32.6,·,–,–
COc1ccccc1N1CCN(CC(=O)c2ccc3ccn(C(C)=O)c3c2)CC1,–,–,–,–,–
CCn1cc(C(=O)NCc2ccco2)c(=O)c2cc(F)c(N3CCN(C(=O)c4ccco4)CC3)cc21,–,–,–,–,–
N#Cc1c(C(F)(F)F)cc(-c2ccc(Cl)cc2)[nH]c1=O,177,–,–,–,–
Cc1cccc(N2CCc3c2nc2ccc(Br)cc2c3N)c1,–,–,–,–,–
Cc1ccc(C)c(S(=O)(=O)Nc2ccccc2C(=O)Nc2cc(C)on2)c1,134.8,–,–,–,–
Cc1cc(NCc2ccccn2)n2c(nc3ccccc32)c1C#N,–,–,·,–,–
COc1ccc(C(=O)CSc2nc3ncccc3[nH]2)cc1OC,–,–,–,–,–
SMILES,FBA Mtb inh,GDH-TPI inh,Mtb BioA inh,FadD28 FP inh,3CLpro inhibitor
Nc1cccc(-c2nc3ccc(C(=O)c4ccccc4)cc3[nH]2)c1,–,–,–,–,–
O=C(/C=C/C=C/c1ccc2c(c1)OCO2)N1CCCCC1,–,41.2,–,–,·
O=C(O)C[C@H]1C[C@@H]2c3cc(NC(=O)Nc4ccc(F)cc4)ccc3O[C@@H]2[C@H](CO)O1,·,·,–,·,·
CC(C)NC(=O)Nc1cccc2c1O[C@@H](CN(C)Cc1ccc(-c3ccccc3)cc1)[C@@H](C)CN([C@@H](C)CO)C2=O,·,·,–,·,·
CNC[C@H]1OCCCC[C@H](C)Oc2ccc(NS(=O)(=O)c3cccs3)cc2C(=O)N([C@H](C)CO)C[C@@H]1C,·,·,–,·,·
Cc1c(C(=O)/C=C/N(C)C)nnn1-c1ccc(F)c(Cl)c1,–,35,–,–,–
CCCN(CCC)CCCNC(=O)c1cc2cc3ccc(Cl)cc3nc2o1,–,–,–,–,–
CC(=O)Cc1nsc(NC(=O)c2ccc(-c3cccc(Cl)c3)o2)n1,–,61,–,–,–
Cc1cc(OCC(=O)N2CCC(C(=O)O)CC2)c2c(C)cc(=O)oc2c1,130,–,–,–,–
CCOC(=O)c1cc(-c2ccc(/C=C3/C(=O)NC(=O)C(C#N)=C3C)o2)ccc1Cl,–,35,–,15,–
COc1ccc(C(=O)OCC(=O)NC(=O)NC2CCCC2)cc1OC,–,–,–,–,·
Clc1ccc2nc3ccccn3c2c1,178,–,–,–,–
O=C(C[C@@H]1CC[C@H](NC(=O)Nc2ccc3c(c2)OCO3)[C@@H](CO)O1)NCCCN1CCOCC1,·,·,–,·,·
CC1=C(C#N)C(=O)NC(=O)/C1=C\c1ccc(-c2ccc(C)cc2[N+](=O)[O-])o1,–,–,·,–,–
COc1cc(/C=N/NC(=O)c2cc(-c3ccccc3Cl)nc3ccccc23)cc(OC)c1O,–,39,·,–,·
Cc1ccc(-c2cn3cccnc3n2)cc1NC(=O)c1ccc(Br)o1,+,41.1,–,–,–
O=[N+]([O-])c1cc(C(F)(F)F)ccc1NCCc1c[nH]c2ccc(O)cc12,–,–,–,12,–
C[C@H]1CN([C@@H](C)CO)S(=O)(=O)c2ccc(C3=CCCCC3)cc2O[C@H]1CN(C)C(=O)c1ccncc1,·,·,–,·,·
COc1ccccc1NC(=O)N1C[C@H]2[C@@H](c3ccccc31)[C@@H](CO)N2C(=O)C1CC1,·,·,–,·,·
CCOc1cc(/C=N/N=C2/NC(=O)C(CC(=O)O)S2)ccc1OCc1ccccc1Cl (configuration not stated),–,39.7,·,–,–
COc1cc(/C=C2\SC(=O)N(Cc3ccc(F)cc3)C2=O)cc([N+](=O)[O-])c1O,–,–,·,–,–
CCOCCCNC(=O)/C(C#N)=C/c1cc(Br)c(O)c(Br)c1,–,44,–,–,–
Cc1ccc(S(=O)(=O)N2C[C@H](O)COC[C@H]3O[C@@H](CC(=O)N4CCc5ccccc5C4)CC[C@@H]32)cc1,·,·,–,·,·
N#CCOC(=O)/C=C/c1ccc2c(c1)OCO2,–,38,·,–,–
Cn1c(N/N=C/c2c[nH]c3ccccc23)nc2ccccc21,–,58,–,?,–
SMILES,FBA Mtb inh,GDH-TPI inh,Mtb BioA inh,FadD28 FP inh,3CLpro inhibitor
C[C@@H]1CN([C@H](C)CO)C(=O)c2cc(-c3ccc(F)cc3)cnc2O[C@H]1CN(C)C(=O)Cc1ccccn1,·,·,–,·,·
CCOC(=O)c1cc2c(=O)n3cccc(C)c3nc2n(CCCOC)c1=NC(=O)c1cccnc1,+,–,–,–,–
CCCNC(=O)C[C@H]1CC[C@@H]2[C@@H](COc3ccc(NS(=O)(=O)c4ccccc4C)cc3C(=O)N2C)O1,·,·,–,·,·
Cc1ccc(C(=O)Nc2cc(=O)n(C)c(=O)n2C)o1,–,33,–,–,–
O=c1cc(Cl)nc2ccccn12,–,–,–,–,·
Cc1ccc2cc3cc(C(=O)NCCCN4CCCC4)oc3nc2c1,127,38,–,–,–
NN=C(c1ccccc1)c1ccccc1,–,–,–,–,·
O=C(Nc1ccc2oc(-c3ccccc3F)nc2c1)c1ccccc1F,–,–,–,–,–
N#C/C(=C(/O)c1ccco1)c1nc2ccccc2s1,–,56,–,–,–
O=C(O)c1cc(Br)ccc1NN=C1CCCCC1,–,–,·,12.3,–
